These results are taken from ChEMBL document CHEMBL3988442, “University of Dundee, Small-Polar-MMV Screening Library” (2021).

About 13,000 (27%) of roughly 48,000 compounds showed an effect of 50% or more. This is one part of the list.

For the test, the system named is Wolbachia pipientis. The experiment in a line: Anti-Wolbachia Cell-Based Screen. The arrangement: scale not given: in the data most compounds retested in dose-response had high values. Type of test: functional. Particulars: 5 µM.
In the case of `CCCc1nnc(N2CCC(N3CCN(CCO)CC3)CC2)o1`, the “Percent Effect” value is on record as -3.287%.

Regarding `O=C(CCn1cncn1)Nc1ccc(F)cc1OCC1CC1`, the “Percent Effect” value was -2.529%.

Take `Cc1noc(C)c1CN(Cc1cccs1)C1CCS(=O)(=O)C1` (centres undefined): the “Percent Effect” value came out at 104.9%.

On to `COc1ccc(-c2n[nH]cc2CN(C)CCCN2CCOCC2)c(F)c1`, for which the “Percent Effect” value is reported as 4.429%.

Turning to `O=C(Nc1cc(Cl)ccc1Cl)NC1CCN(C2CCOC2)CC1` (centres undefined), the “Percent Effect” value came out at -16.63%.

`CC(C)CN1CCc2[nH]cnc2C12CCN(C(=O)c1cccnc1)CC2`: the “Percent Effect” value was 1.531%.

Consider `Cc1nn(C2CCCC2)c2nc(C(C)(C)CN3CCN(C)CC3)[nH]c12`, for which the “Percent Effect” value worked out at 98.14%.

With `CC(C)(C)c1nnc(CNc2cc(F)ccc2OCC2CCCO2)o1` (centres undefined), the “Percent Effect” value was determined as 0.05226%.

Take `Cn1cnnc1C1CCCN(C(=O)c2ccccc2Cl)C1` (centres undefined): the “Percent Effect” value is given as 1.344%.

For the compound `Cc1nccc([C@@H]2C[C@@H]3CCN(S(=O)(=O)N(C)C)C[C@H]3O2)n1`, the “Percent Effect” value was 88.34%.

Turning to `Cc1cc(C)nc(Nc2cncc(C3CCCN(S(C)(=O)=O)C3)n2)n1` (centres undefined), the “Percent Effect” value is reported as 101.3%.

Turning to `CN(CCc1ccncc1)C(=O)c1sccc1OC(F)F`, the “Percent Effect” value is given as -13.92%.

With `COc1ccc(C(NC(=O)NCc2nnc3n2CCC3)C2CC2)cc1` (centres undefined), the “Percent Effect” value was 10.5%.

On to `CNC(=O)[C@@H]1[C@H]2CN(Cc3ccccn3)CCN2C[C@H]1c1ccccc1`, for which the “Percent Effect” value is listed as 121%.

As for `Cc1cc(C)c2nc(C)c(C(=O)N3CCC(CCN(C)C)CC3)cc2c1`, the “Percent Effect” value turned out to be 84.1%.

Turning to `COc1cc(CCC(=O)N2CCC(c3cncc(C)n3)CC2)on1`, the “Percent Effect” value amounted to 141.8%.

For `O=C(O)C(F)(F)F.O=C(O)C(F)(F)F.c1cncc(OCC2CC3(CCN(CC4CC4)CC3)CO2)c1` (centres undefined), the “Percent Effect” value was determined as -1.816%.

For the compound `c1cc(-c2ccc(CN3CCCC4(CCNC4)C3)s2)[nH]n1` (centres undefined), the “Percent Effect” value is 24.12%.

Take `Cc1cc(C)n(CC2CCCN2CCS(=O)(=O)c2ccccc2)n1` (centres undefined): the “Percent Effect” value is -8.876%.

On to `CN(C)C(=O)CS(=O)(=O)Cc1cc(Cl)c2c(c1)OCCCO2`, for which the “Percent Effect” value was -2.577%.

For the compound `CC(C)(C)S(=O)(=O)CCNC1CSCCc2ccccc21` (centres undefined), the “Percent Effect” value is reported as 8.355%.

For `CNC(=O)C1Cn2ccnc2C2(CCN(C(=O)CC3CCCC3)CC2)O1.O=C(O)C(F)(F)F` (centres undefined), the “Percent Effect” value is -0.06928%.

`F[C@@H]1CN(CC2CC2)C[C@@H]1OCc1nc2ccc(C(F)(F)F)cc2[nH]1`: the “Percent Effect” value was -10.92%.

Turning to `c1ccc2sc(CN3CCCC3c3noc(C4CC4)n3)nc2c1` (centres undefined), the “Percent Effect” value was 1.502%.

For `Cn1cc(C(NCCc2ccccn2)c2cccc(F)c2)cn1` (centres undefined), the “Percent Effect” value is -5.902%.

On to `Cc1cnn(CC2CCCN2C(=O)Cc2c(C)noc2C)c1` (centres undefined), for which the “Percent Effect” value turned out to be 123.7%.

As to `Cc1nc(CN2Cc3nccn3CC(CN3CCOCC3)C2)cs1.O=C(O)C(F)(F)F.O=C(O)C(F)(F)F` (centres undefined), the “Percent Effect” value is on record as -3.569%.

As to `CN1CCC(c2cccc(NCc3nccn3C)n2)CC1`, the “Percent Effect” value is on record as 108.8%.

For `Cc1ccc(Cl)c(C(C(=O)O)N(C)Cc2cnn(C)c2)c1` (centres undefined), the “Percent Effect” value is reported as -5.56%.

For the compound `CC(=O)NCCn1ccnc1-c1cccc(C(C)N(C)C)c1` (centres undefined), the “Percent Effect” value is 4.198%.

For the compound `CC(=O)N1CCC2(CC1)c1ncc(-c3ccccc3)n1CCN2C`, the “Percent Effect” value is 98.56%.

With `CCc1nnsc1C(=O)N1CCOC(c2nc(C(C)C)n[nH]2)C1` (centres undefined), the “Percent Effect” value is listed as 112.8%.

Consider `COc1cccc(CN(C)C(C)c2ccon2)c1OCCn1ccnc1` (centres undefined), for which the “Percent Effect” value is reported as 6.714%.

For the compound `NC(=O)c1csc(N2CCN(Cc3cccc4nsnc34)CC2)n1`, the “Percent Effect” value is given as -1.05%.

Take `Cc1nccn1-c1cc(CNC(=O)C2CCC(=O)NC2)ccn1` (centres undefined): the “Percent Effect” value is reported as -12.56%.

`Cc1ccsc1C(=O)N1Cc2ccccc2C2(CCN(C)CC2)C1`: the “Percent Effect” value was 0.4591%.

On to `C=C(C)COCCNC(=O)Nc1cccc(Cn2nc(C)nc2C)c1`, for which the “Percent Effect” value is reported as -4.389%.

As for `O=C(O)c1cccc(CN2CCCC(c3ccn[nH]3)C2)c1` (centres undefined), the “Percent Effect” value came out at 109.3%.

On to `CN(C)C(=O)COCc1cncc2c1CCN(Cc1cnn(C)c1)C2.O=C(O)C(F)(F)F.O=C(O)C(F)(F)F`, for which the “Percent Effect” value is recorded as -8.97%.

With `CN(C)C(=O)c1cccc(CCNc2ccccc2S(C)(=O)=O)c1`, the “Percent Effect” value is recorded as -12.66%.

`Cc1cc(C(=O)N2CCCC2)ccc1NCC(=O)N1CCOCC1`: the “Percent Effect” value came out at 96.96%.

Turning to `Cc1cccc(OC(C)C(=O)NCC2(N(C)C)CCCC2)c1` (centres undefined), the “Percent Effect” value stood at 4.772%.

With `CCN(Cc1ccoc1)C(=O)NC1CCN(CC=C(C)C)CC1`, the “Percent Effect” value is reported as -3.465%.

`CC(=O)N1CCCC1C(=O)N1CCC(=Cc2cccc(F)c2)CC1` (centres undefined): the “Percent Effect” value is recorded as -11.75%.

Turning to `Cc1cc(C)cc(NC(=O)CN2CCCC(n3cncn3)C2)c1` (centres undefined), the “Percent Effect” value is recorded as 8.702%.

Consider `c1cnn(CC2CN(Cc3nnc(C4CC4)o3)CCO2)c1` (centres undefined), for which the “Percent Effect” value is 144.3%.

In the case of `O=C(NS(=O)(=O)c1cccc(C(F)(F)F)c1)c1cnsn1`, the “Percent Effect” value is given as 1.908%.

As to `Cc1cccc(-c2noc(CN3CCC(c4ccn[nH]4)CC3)n2)c1`, the “Percent Effect” value turned out to be -15.7%.

Regarding `CC(C)Nc1ncccc1C(=O)NCc1ccnn1C`, the “Percent Effect” value was -5.174%.

For the compound `COc1ncc(C)cc1NC(=O)COc1ccccc1F`, the “Percent Effect” value came out at -12.82%.

As to `O=C(c1cc(CC2(NC3CCCCC3)COC2)no1)N1CCCCC1`, the “Percent Effect” value stood at 6.649%.

Take `CCOCc1cnc2n1CCN(C(=O)c1ccccc1)C2C` (centres undefined): the “Percent Effect” value was 105.6%.

As for `Cc1nn(C)c(C)c1OCC(=O)NCc1cccc(C(=O)O)c1`, the “Percent Effect” value was 4.585%.

On to `C[C@H]1CN(CC2CCOCC2)C[C@@]12CCN(Cc1cccnc1)C2=O.O=C(O)C(F)(F)F.O=C(O)C(F)(F)F`, for which the “Percent Effect” value is listed as 107.6%.
